# Assay results taken from PubChem BioAssay AID651642 (Sanford-Burnham Center for Chemical Genomics, 2012).
# Calls of active or inactive are those of the source.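 Rule for the calls: active = average half-effect concentration of 10 µM or less in every one of the four cell panels; inactive = the rest.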
# Tested on: HL-1
# Experiment: cardiomyocyte survival under oxidative or metabolic stress – cell-based, panel, H9c2 and HL-1, H2O2, 2-deoxyglucose, ATP luminescence, SAR follow-up (AID 651642)
# Details: H9c2/HL-1 cardiomyocyte 2-deoxyglucose damage, mean of runs, with 2-deoxyglucose
row,Compound,outcome
1,COc1cc(-c2cc(C(=O)Nc3cccc(C(C)=O)c3)c3cccc(Cl)c3n2)cc(OC)c1OC,inactive
2,COc1ccc2c(c1OC)C(=O)N1c3ccccc3C(=O)N(Cc3c(Cl)cccc3Cl)C21 (configuration not stated),inactive
3,COc1ccc2nc(-c3cc(OC)c(OC)c(OC)c3)cc(C(=O)NCC(=O)Nc3ccc(C(C)=O)cc3)c2c1,active
4,COc1ccc(NC(=O)CNC(=O)c2cc(-c3cc(OC)c(OC)c(OC)c3)nc3ccccc23)cc1,active
5,COc1ccc2c(c1OC)C(=O)N1c3ccccc3C(=O)N(Cc3ccc(C)cc3)C21 (configuration not stated),inactive
6,COc1cc(-c2cc(C(=O)Nc3cccc(C(N)=O)c3)c3ccccc3n2)cc(OC)c1OC,inactive
7,COc1cc(-c2cc(C(=O)NCC(=O)Nc3ccc(C(C)=O)cc3)c3ccccc3n2)cc(OC)c1OC,inactive
8,COc1cc(-c2cc(C(=O)Nc3cccc(C(=O)O)c3)c3ccccc3n2)cc(OC)c1OC,inactive
9,COc1cc(-c2cc(C(=O)Nc3cccc(C(C)=O)c3)c3cc(Br)ccc3n2)cc(OC)c1OC,inactive
10,COc1cc(-c2cc(C(=O)NCC(=O)Nc3cccc(C(C)=O)c3)c3cc(F)ccc3n2)cc(OC)c1OC,active
11,COc1cc(-c2cc(C(=O)Nc3cccc(C(=O)N4CCOCC4)c3)c3ccccc3n2)cc(OC)c1OC,inactive
12,CCOC(=O)c1cccc(NC(=O)c2cc(-c3cc(OC)c(OC)c(OC)c3)nc3ccc(OC)cc23)c1,inactive
13,CCOC(=O)c1cccc(NC(=O)c2cc(-c3cc(OC)c(OC)c(OC)c3)nc3cc(Cl)ccc23)c1,inactive
14,COc1cc(-c2cc(C(=O)Nc3cccc(C(=O)Nc4ccccc4)c3)c3ccccc3n2)cc(OC)c1OC,active
15,CCOC(=O)c1cccc(NC(=O)CNC(=O)c2cc(-c3cc(OC)c(OC)c(OC)c3)nc3ccc(C)cc23)c1,active
16,COc1cc(-c2cc(C(=O)Nc3cccc(C(C)=O)c3)c3ccccc3n2)cc(OC)c1OC,active

row,Compound,outcome
1,COc1ccc2c(c1OC)C(=O)N1c3ccccc3C(=O)N(Cc3ccccn3)C21 (configuration not stated),inactive
2,CCOC(=O)c1cccc(NC(=O)c2cc(-c3cc(OC)c(OC)c(OC)c3)nc3ccc(F)cc23)c1,inactive
3,COc1ccc2c(c1OC)C(=O)N1c3ccccc3C(=O)N(Cc3ccccc3Cl)C21 (configuration not stated),active
4,COc1cc(-c2cc(C(=O)NCC(=O)Nc3cccc(C(C)=O)c3)c3cc(Br)ccc3n2)cc(OC)c1OC,active
5,CCOC(=O)c1ccc(NC(=O)c2cc(-c3cc(OC)c(OC)c(OC)c3)nc3ccccc23)cc1,inactive
6,CCOC(=O)c1cccc(NC(=O)CNC(=O)c2cc(-c3cc(OC)c(OC)c(OC)c3)nc3ccc(Br)cc23)c1,active
7,COc1cccc(CNC(=O)CNC(=O)c2cc(-c3cc(OC)c(OC)c(OC)c3)nc3ccccc23)c1,inactive
8,CCOC(=O)c1cccc(NC(=O)CNC(=O)c2cc(-c3cc(OC)c(OC)c(OC)c3)nc3ccc(F)cc23)c1,active
9,COc1ccc2c(c1OC)C(=O)N1c3ccccc3C(=O)N(Cc3ccccc3)C21 (configuration not stated),inactive
10,CCOC(=O)c1cccc(NC(=O)c2cc(-c3cc(OC)c(OC)c(OC)c3)nc3ccc(Cl)cc23)c1,inactive
11,COC(=O)CNC(=O)c1cc(-c2cc(OC)c(OC)c(OC)c2)nc2ccccc12,inactive
12,COC(=O)CNC(=O)c1cccc(NC(=O)c2cc(-c3cc(OC)c(OC)c(OC)c3)nc3ccccc23)c1,active
13,COc1cc(-c2cc(C(=O)NCC(=O)O)c3ccccc3n2)cc(OC)c1OC,inactive
14,COc1cc(-c2cc(C(=O)NCC(=O)Nc3ccc(C(C)=O)cc3)c3cc(C)ccc3n2)cc(OC)c1OC,active
15,COc1cc(-c2cc(C(=O)NCC(=O)Nc3cccc(C(C)=O)c3)c3ccccc3n2)cc(OC)c1OC,active
16,COc1ccc2c(c1OC)C(=O)N1c3ccccc3C(=O)N(Cc3ccc(F)cc3)C21 (configuration not stated),inactive
